Reference: PubChem BioAssay
For some assays here: Results with a measured potency or affinity are listed apart. The source made the active and inactive calls. Unless noted, no rule for the calls is given here.

How the values were obtained:
[1] = antimalarial activity against Dd2 strain (AID 2302;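 active = growth inhibition above 50% at the single 2 µM test dose, taken to imply half-maximal potency below 2 µM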;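 also: 0% = DMSO untreated growth and 100% = chloroquine plus artemisinin killed control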); conditions: P. falciparum Dd2 in RBCs, LDH growth readout, 72 h; at 2 µM; stronger effect = higher value
[2] = HepG2 cytotoxicity, primary screen, cytotoxicity control for P. falciparum antimalarial project, cell-based, ATP luminescence (AID 2303;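 active = inhibition above 50%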;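 also: 0% = DMSO wells and 100% = digitonin-killed cells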); conditions: HepG2 viability, 24-48 h, at 10 µM, stronger effect = higher value
[3] = molecular target: L-lactate dehydrogenase (Plasmodium falciparum (isolate CDC / Honduras)) (UniProt Q27743); assay: PfLDH activity inhibition – cell lysate, 3D7 strain, counter-screen for P. falciparum growth inhibition project (AID 2304);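 also: 0% = vehicle and 100% = reference inhibitor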; conditions: P. falciparum 3D7 crude extract, LDH APAD/NBT absorbance; at 2 µM; stronger effect = higher value
[4] = inhibition of 3D7 malaria parasite growth – strain 3D7 (AID 2306);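 also: 0% = DMSO wells and 100% = chloroquine plus artemisinin control wells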; conditions: P. falciparum 3D7 erythrocytic growth, LDH absorbance, 72 h; at 2 µM; stronger effect = higher value
[5] = molecular target: Calcium-dependent protein kinase 1 (Plasmodium falciparum (isolate 3D7)) (UniProt P62344); assay: PfCDPK1 kinase inhibitors, biochemical, TCAMS library (AID 1159585; cut-off not given, nearly all actives have IC50 up to about 0.98 µM;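 also: inhibitors leave more ATP so luminescence rises with inhibition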); conditions: recombinant PfCDPK1, Kinase-Glo ATP depletion luminescence
[6] = molecular target: Plasmodium falciparum protein kinase 6 (PK6, PF3D7_1337100) (UniProt Q8IDW1); assay: PfPK6 kinase inhibitors, biochemical, TCAMS library (AID 1159586); conditions: recombinant PfPK6, Kinase-Glo ATP depletion luminescence
[7] = molecular target: Protein kinase 7 (PK7), Plasmodium falciparum 3D7 (PF3D7_0213400) (UniProt Q7YTF7); assay: inhibition of Plasmodium PK7 catalytic activity – biochemical, TCAMS antimalarial set, Kinase-Glo luminescence (AID 1159587); conditions: recombinant PfPK7, Kinase-Glo ATP depletion luminescence
[8] = molecular target: Calcium-dependent protein kinase 4 (Plasmodium falciparum (isolate 3D7)) (UniProt Q8IBS5); assay: PfCDPK4 kinase inhibitors, biochemical, TCAMS library (AID 1159588; cut-off not given, nearly all actives have IC50 up to about 0.91 µM); conditions: recombinant PfCDPK4, Kinase-Glo ATP depletion luminescence
Sequence of Calcium-dependent protein kinase 4 (Plasmodium falciparum (isolate 3D7)) (Q8IBS5 whole entry, looked up): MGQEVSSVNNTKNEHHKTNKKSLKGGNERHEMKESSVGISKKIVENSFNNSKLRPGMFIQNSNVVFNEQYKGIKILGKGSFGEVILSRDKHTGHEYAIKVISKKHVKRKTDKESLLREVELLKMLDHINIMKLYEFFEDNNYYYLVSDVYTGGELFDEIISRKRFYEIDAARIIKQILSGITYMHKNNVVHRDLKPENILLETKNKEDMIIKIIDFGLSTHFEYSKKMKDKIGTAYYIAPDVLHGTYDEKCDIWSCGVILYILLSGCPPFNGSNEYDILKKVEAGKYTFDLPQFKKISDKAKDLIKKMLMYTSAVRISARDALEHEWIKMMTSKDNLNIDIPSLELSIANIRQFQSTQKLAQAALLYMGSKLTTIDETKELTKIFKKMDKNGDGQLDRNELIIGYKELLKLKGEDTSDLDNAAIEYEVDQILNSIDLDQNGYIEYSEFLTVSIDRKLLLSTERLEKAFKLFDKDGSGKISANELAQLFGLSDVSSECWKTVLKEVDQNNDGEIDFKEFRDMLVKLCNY

Sequence of Plasmodium falciparum protein kinase 6 (PK6, PF3D7_1337100) (Q8IDW1 1-305): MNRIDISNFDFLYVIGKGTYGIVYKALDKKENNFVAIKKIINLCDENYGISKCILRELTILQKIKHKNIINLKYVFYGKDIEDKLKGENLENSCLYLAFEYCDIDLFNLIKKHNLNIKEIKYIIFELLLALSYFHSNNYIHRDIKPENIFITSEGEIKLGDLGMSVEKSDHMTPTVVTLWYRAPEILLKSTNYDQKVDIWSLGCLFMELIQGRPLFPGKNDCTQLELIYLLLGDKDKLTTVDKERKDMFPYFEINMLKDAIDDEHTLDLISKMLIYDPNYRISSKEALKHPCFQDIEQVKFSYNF
Sequence of Calcium-dependent protein kinase 1 (Plasmodium falciparum (isolate 3D7)) (P62344 whole entry, looked up): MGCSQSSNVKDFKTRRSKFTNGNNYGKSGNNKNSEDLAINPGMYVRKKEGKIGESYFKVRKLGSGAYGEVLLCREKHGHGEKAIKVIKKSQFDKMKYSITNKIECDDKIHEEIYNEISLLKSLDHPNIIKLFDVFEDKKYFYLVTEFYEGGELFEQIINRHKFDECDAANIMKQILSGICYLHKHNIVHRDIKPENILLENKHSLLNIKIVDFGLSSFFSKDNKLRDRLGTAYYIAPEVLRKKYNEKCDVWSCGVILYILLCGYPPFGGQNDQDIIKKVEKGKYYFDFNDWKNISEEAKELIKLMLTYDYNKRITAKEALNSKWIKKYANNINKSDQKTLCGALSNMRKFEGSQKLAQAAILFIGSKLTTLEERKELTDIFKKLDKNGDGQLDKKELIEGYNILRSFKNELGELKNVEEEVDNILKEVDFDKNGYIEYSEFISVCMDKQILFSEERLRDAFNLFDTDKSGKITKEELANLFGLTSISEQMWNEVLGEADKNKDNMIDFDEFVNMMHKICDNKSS
Sequence of Protein kinase 7 (PK7), Plasmodium falciparum 3D7 (PF3D7_0213400) (Q7YTF7 1-343): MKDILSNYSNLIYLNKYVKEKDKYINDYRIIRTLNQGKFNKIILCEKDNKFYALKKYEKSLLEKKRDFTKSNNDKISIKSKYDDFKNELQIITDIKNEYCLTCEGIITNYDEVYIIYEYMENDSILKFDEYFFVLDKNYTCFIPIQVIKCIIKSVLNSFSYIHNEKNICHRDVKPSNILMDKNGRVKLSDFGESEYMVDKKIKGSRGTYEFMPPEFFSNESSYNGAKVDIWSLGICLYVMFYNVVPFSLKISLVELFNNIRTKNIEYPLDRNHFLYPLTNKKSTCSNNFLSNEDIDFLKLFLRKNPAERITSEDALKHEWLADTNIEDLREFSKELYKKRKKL
Sequence of L-lactate dehydrogenase (Plasmodium falciparum (isolate CDC / Honduras)) (Q27743 whole entry, looked up): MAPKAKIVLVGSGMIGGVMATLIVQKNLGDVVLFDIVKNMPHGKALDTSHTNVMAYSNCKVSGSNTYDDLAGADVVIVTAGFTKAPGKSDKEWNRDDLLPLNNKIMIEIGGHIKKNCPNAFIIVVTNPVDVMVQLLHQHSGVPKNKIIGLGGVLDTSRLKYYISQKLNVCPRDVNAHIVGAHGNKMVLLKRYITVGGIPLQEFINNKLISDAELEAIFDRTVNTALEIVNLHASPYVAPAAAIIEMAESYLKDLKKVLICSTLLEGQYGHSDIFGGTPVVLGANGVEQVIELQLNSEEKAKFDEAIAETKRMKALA

COc1ccc(CN2CCC(NCc3cccc(C(F)(F)F)c3)CC2)cc1
inactive: growth inhibition [1] 8% | inhibition [2] 6% | inhibition [3] 0% | outcome [5] | outcome [6] | outcome [7] | outcome [8]
active: growth inhibition [4] 99%

CNC(=O)c1cnc(Nc2ccc(N3CCOCC3)cc2)nc1Nc1cccc(O)c1
active: growth inhibition [1] 78% | growth inhibition [4] 90%
inactive: inhibition [2] 23% | inhibition [3] -2% | outcome [5] | outcome [6] | outcome [7] | outcome [8]

COC(=O)c1ccc2nc(-c3cc(OC)c(O)c(C(=O)NC4CCN(Cc5ccccc5)CC4)c3)[nH]c2c1
inactive: growth inhibition [1] -2% | inhibition [2] 8% | inhibition [3] 0% | outcome [5] | outcome [6] | outcome [7] | outcome [8]
active: growth inhibition [4] 85%

CNCCNCc1ccc(-c2ccc(-c3nc4ccc(F)cc4[nH]3)s2)cc1
active: growth inhibition [1] 55% | growth inhibition [4] 99%
inactive: inhibition [2] 22% | inhibition [3] 2% | outcome [5] | outcome [6] | outcome [7] | outcome [8]

CN=C(Nc1c(Cl)cccc1Cl)N(C)C
inactive: growth inhibition [1] 1% | inhibition [2] -12% | inhibition [3] -1% | outcome [5] | outcome [6] | outcome [7] | outcome [8]
active: growth inhibition [4] 98%

CCCCCCN(C(=O)OCc1ccccc1)[C@@H]1CCN(C(=O)OC(C)(C)C)C[C@H]1C(=O)OCC
active: growth inhibition [1] 96% | growth inhibition [4] 96%
inactive: inhibition [2] 9% | inhibition [3] -6% | outcome [5] | outcome [6] | outcome [7] | outcome [8]

Cc1cc(Br)c(OCCCON2C(N)=NC(N)=NC2(C)C)c(Br)c1
active: growth inhibition [1] 97% | inhibition [2] 62% | growth inhibition [4] 95%
inactive: inhibition [3] -3% | outcome [5] | outcome [6] | outcome [7] | outcome [8]

Cc1c(C2CCN(CCCCNC(=O)c3ccc(-c4ccc(C#N)cc4)cc3)CC2)c2ccccc2n1CCO
inactive: inhibition [2] 28% | inhibition [3] 1% | outcome [5] | outcome [6] | outcome [7] | outcome [8]
active: growth inhibition [1] 99% | growth inhibition [4] 96%

CO/C(=C\C=C\c1cc2cc(Cl)c(Cl)cc2[nH]1)C(=O)NCCCN1CCN(c2ccc(OC)cc2)CC1
active: growth inhibition [4] 99%
inactive: growth inhibition [1] 44% | inhibition [2] 40% | inhibition [3] -7% | outcome [5] | outcome [6] | outcome [7] | outcome [8]

CC(O)C1CCCCN1C(=O)c1ccc(-c2ccc(-c3nc4ccccc4[nH]3)s2)cc1 (stereo not given)
inactive: inhibition [2] 33% | inhibition [3] -2% | outcome [5] | outcome [6] | outcome [7] | outcome [8]
active: growth inhibition [1] 98% | growth inhibition [4] 101%

COc1cc2nc(N3CCC(c4ccccc4)CC3)nc(NCc3ccc(=O)[nH]c3)c2cc1OC
inactive: inhibition [2] 12% | inhibition [3] 0% | outcome [5] | outcome [6] | outcome [7] | outcome [8]
active: growth inhibition [1] 58% | growth inhibition [4] 100%

O=C(NC(c1ccccc1)c1ccc2cccnc2c1O)c1ccccc1 (stereo not given)
active: growth inhibition [1] 63% | inhibition [2] 53% | growth inhibition [4] 94%
inactive: inhibition [3] -4% | outcome [5] | outcome [6] | outcome [7] | outcome [8]

FC(F)(F)COc1ccc2ccccc2c1CNCCCCCCNCc1c(OCC(F)(F)F)ccc2ccccc12
active: growth inhibition [1] 95% | inhibition [2] 99% | growth inhibition [4] 101%
inactive: inhibition [3] 2% | outcome [5] | outcome [6] | outcome [7] | outcome [8]

Cc1cc(OCC2CCN(c3ncc(C(=O)Nc4ccccc4)cc3Cl)CC2)ccc1F
inactive: inhibition [2] 27% | inhibition [3] -2% | outcome [5] | outcome [6] | outcome [7] | outcome [8]
active: growth inhibition [1] 87% | growth inhibition [4] 91%

CN1CCN(S(=O)(=O)c2cccc(Nc3nccc(N(C)c4ccc5c(c4)nc(NC(=O)c4cccs4)n5C)n3)c2)CC1
inactive: inhibition [2] 25% | inhibition [3] -6% | outcome [5] | outcome [6] | outcome [7] | outcome [8]
active: growth inhibition [1] 59% | growth inhibition [4] 99%

O=C(/C=C/c1ccc(Cl)c(Cl)c1)NCCCCCN1CCC(NC(=O)c2ccc(F)c(F)c2)CC1
inactive: growth inhibition [1] 20% | inhibition [2] 36% | inhibition [3] -3% | outcome [5] | outcome [6] | outcome [7] | outcome [8]
active: growth inhibition [4] 99%

Cc1ccc(NC(=O)NC2CCN(c3ccnc4ccccc34)CC2)cc1
active: growth inhibition [1] 52% | growth inhibition [4] 97%
inactive: inhibition [2] 21% | inhibition [3] -6% | outcome [5] | outcome [6] | outcome [7] | outcome [8]

CCCC1(NC[C@@H](O)[C@H](Cc2ccccc2)NC(=O)c2cc(NCC)cc(N3CCCCS3(=O)=O)c2)CC1
inactive: inhibition [2] 1% | inhibition [3] 0% | outcome [5] | outcome [6] | outcome [7] | outcome [8]
active: growth inhibition [1] 98% | growth inhibition [4] 98%

COC(=O)c1cccc(CNCc2ccc(-c3ccc(-c4nc5c(C)cccc5[nH]4)s3)cc2)c1
active: growth inhibition [1] 64% | growth inhibition [4] 101%
inactive: inhibition [2] 3% | inhibition [3] 0% | outcome [5] | outcome [6] | outcome [7] | outcome [8]

CC1(C)CCC(=Cc2ccc(Cl)cc2)CC1(O)Cn1ccnc1 (stereo not given)
inactive: inhibition [2] 0% | inhibition [3] -4% | outcome [5] | outcome [6] | outcome [7] | outcome [8]
active: growth inhibition [1] 74% | growth inhibition [4] 99%

CC1(C)N=C(N)NC(NOCc2ccc(Cl)c(Cl)c2)=N1
inactive: growth inhibition [1] 27% | inhibition [2] 5% | inhibition [3] 2% | outcome [5] | outcome [6] | outcome [7] | outcome [8]
active: growth inhibition [4] 96%

O=C(Nc1ccc([N+](=O)[O-])cc1Cl)c1cc2ccccc2cc1O
active: growth inhibition [4] 94%
inactive: growth inhibition [1] 28% | inhibition [2] 6% | inhibition [3] 0% | outcome [5] | outcome [6] | outcome [7] | outcome [8]

O=S(=O)(NCCN1CCCC1)c1ccc(-c2ccc(CNCc3ccsc3)cc2)cc1
inactive: growth inhibition [1] 36% | inhibition [2] 44% | inhibition [3] -5% | outcome [5] | outcome [6] | outcome [7] | outcome [8]
active: growth inhibition [4] 95%

CCCC1(NC[C@@H](O)[C@H](Cc2ccccc2)NC(=O)c2cc(NCC)cc(N3CCCCS3(=O)=O)c2)CCCC1
active: growth inhibition [1] 97% | growth inhibition [4] 101%
inactive: inhibition [2] -1% | inhibition [3] -5% | outcome [5] | outcome [6] | outcome [7] | outcome [8]

Cc1cccc2[nH]c(-c3ccc(-c4ccc(CNCc5ccccc5)cc4)s3)nc12
active: growth inhibition [1] 87% | growth inhibition [4] 103%
inactive: inhibition [2] 22% | inhibition [3] -1% | outcome [5] | outcome [6] | outcome [7] | outcome [8]

O=C(N[C@@H](CC1CCCCC1)C(=O)NCCN1CCOCC1)c1ccc(O)c(-c2ccc(Cl)c(Cl)c2)c1
inactive: inhibition [2] -3% | inhibition [3] 3% | outcome [5] | outcome [6] | outcome [7] | outcome [8]
active: growth inhibition [1] 99% | growth inhibition [4] 97%

COc1cc(NC(=O)CCCCCCCN2CCN(C)CC2)c2ncccc2c1
inactive: inhibition [2] 2% | inhibition [3] 1% | outcome [5] | outcome [6] | outcome [7] | outcome [8]
active: growth inhibition [1] 83% | growth inhibition [4] 95%

CC(C)COc1ccc(Cl)cc1Cc1ccc(-c2nc3ccc(C(F)(F)F)cc3[nH]2)o1
inactive: inhibition [2] 14% | inhibition [3] 5% | outcome [5] | outcome [6] | outcome [7] | outcome [8]
active: growth inhibition [1] 51% | growth inhibition [4] 97%

OC(CNCc1ccccc1OCc1ccccc1)c1cccc(C(F)(F)F)c1 (stereo not given)
inactive: inhibition [2] 12% | inhibition [3] -2% | outcome [5] | outcome [6] | outcome [7] | outcome [8]
active: growth inhibition [1] 99% | growth inhibition [4] 99%

CC(C)NCc1ccc(-c2cccc(NC(=O)c3ccc(F)cc3)c2)cc1
active: growth inhibition [4] 91%
inactive: growth inhibition [1] 7% | inhibition [2] 28% | inhibition [3] 6% | outcome [5] | outcome [6] | outcome [7] | outcome [8]

CN(C)CCCOc1cc(NC(=O)Nc2ccc(-c3ccncc3)c3ccccc23)ccc1I
inactive: inhibition [2] 46% | inhibition [3] 1% | outcome [5] | outcome [6] | outcome [7] | outcome [8]
active: growth inhibition [1] 97% | growth inhibition [4] 101%

NCC(=O)Nc1cccc(Nc2nccc(-c3c(-c4cccc(NC(=O)c5ccccc5)c4)nn4ccccc34)n2)c1
inactive: inhibition [2] 45% | inhibition [3] 0% | outcome [5] | outcome [6] | outcome [7] | outcome [8]
active: growth inhibition [1] 87% | growth inhibition [4] 96%

Cc1cc(-c2ccc(NC(=O)N3CCc4cc(Br)c(N5CCN(C)CC5)cc43)cc2)cc(C)n1
inactive: growth inhibition [1] 4% | inhibition [2] 29% | inhibition [3] -2% | outcome [5] | outcome [6] | outcome [7] | outcome [8]
active: growth inhibition [4] 92%

COc1ccc(Nc2nc(NCc3ccco3)c3ccccc3n2)cc1
active: growth inhibition [1] 76% | growth inhibition [4] 99%
inactive: inhibition [2] 38% | inhibition [3] -4% | outcome [5] | outcome [6] | outcome [7] | outcome [8]

O=C(NC1CCN(Cc2ccccc2)CC1)c1csc2nc(-c3ccc(Cl)cc3)cn12
active: growth inhibition [4] 98%
inactive: growth inhibition [1] 14% | inhibition [2] 19% | inhibition [3] -10% | outcome [5] | outcome [6] | outcome [7] | outcome [8]

COc1ccc(N2CCN(CCCCNC(=O)c3ccc(NC(=O)c4ccc(OC(F)(F)F)cc4)cc3)CC2)c(OC)c1
inactive: inhibition [2] 36% | inhibition [3] 5% | outcome [5] | outcome [6] | outcome [7] | outcome [8]
active: growth inhibition [1] 90% | growth inhibition [4] 101%

CN(C)C(=O)c1ccc(CN(Cc2ccc(OC(C)(C)C)cc2)Cc2ccc3c(c2)OCCO3)cc1
inactive: inhibition [2] -5% | inhibition [3] 1% | outcome [5] | outcome [6] | outcome [7] | outcome [8]
active: growth inhibition [1] 96% | growth inhibition [4] 95%

Cc1ccc(-c2cc(C(=O)Nc3ccc(S(=O)(=O)N4CCCC(C)C4)cc3)[nH]n2)c(O)c1 (stereo not given)
inactive: inhibition [2] 32% | inhibition [3] -4% | outcome [5] | outcome [6] | outcome [7] | outcome [8]
active: growth inhibition [1] 99% | growth inhibition [4] 102%

O=C(NCC1CCC(C(=O)NCCc2ccc(Cl)c(Cl)c2)CC1)c1ccc(O)c(-c2ccc(Cl)c(Cl)c2)c1 (stereo not given)
inactive: growth inhibition [1] 12% | inhibition [2] -5% | inhibition [3] -1% | outcome [5] | outcome [6] | outcome [7] | outcome [8]
active: growth inhibition [4] 94%

COc1cc2nc(N3CCC(CNC(=O)/C=C/c4cccc(C)c4)CC3)nc(N)c2cc1OC
inactive: inhibition [2] 16% | inhibition [3] -8% | outcome [5] | outcome [6] | outcome [7] | outcome [8]
active: growth inhibition [1] 68% | growth inhibition [4] 101%
